In the library only some 19% were active in any assay of this set; here they are far more common.
DT40 TDP1 CPT = DT40-hTDP1 cell growth loss with CPT; chicken DT40 Tdp1-/-;hTDP1 cells + 20 nM CPT, ATP luminescence, 48 h; Potency, µM (series often up to 46.2 µM), most hits filed as inhibitors; 420,000 compounds, 12% hits; further: nearly all actives have a fitted effect of over 55% in size
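Chicken DT40 Tdp1-/- cells complemented with human TDP1, 400 cells/well, exposed to compounds plus 20 nM camptothecin for at least 48 h at 37 C; viability read as ATP content by CellTiter-Glo luminescence.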
HT1080 IDH1KD tx = HT-1080 IDH1 knockdown cell toxicity (counter line) | HT-1080 IDH1 knockdown viability, ATP luminescence, 48 h | Potency, µM (top dose mostly 46.1 µM), hits mostly cytotoxic | 360,000 compounds, 2% hits
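HT-1080-IDH1KD cells (IDH1 knocked down), 750/well in RPMI with 5% FBS, treated with compound 48 h at 37 degrees C. Viability by CellTiter-Glo luminescence, normalised to DMSO and no-cell wells; concentration-response curves classed.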
IL1B secr inh = inflammasome signaling inhibition, IL-1 beta readout. THP-1 LPS/ATP IL-1B secretion, AlphaLISA, 16 h; hits give low values. activity change, % at 57.5 µM. 360,000 compounds, 4.7% hits. AID 743279; in the data active means activity change below about -50%; inconclusive means mostly about -30% to -49%
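THP-1 cells pretreated 1 hr with compounds (up to 57.5 uM final), then stimulated with LPS (250 ng/mL final) plus ATP (1.25 mM final); secreted IL-1B measured by AlphaLISA after 16 hr, decreased signal indicating inhibition.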
HT1080-NT tox = kills 2HG-producing HT-1080-NT fibrosarcoma cells | HT-1080-NT fibrosarcoma viability, CellTiter-Glo ATP luminescence, 48 h | Potency, µM (top dose mostly 46.1 µM), actives largely listed as cytotoxic | 360,000 compounds, 1.6% hits | AID 686970;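 further: NT is the 2HG producing partner of a matched IDH1 knockdown line; nearly all actives have a fitted effect of over 55% in size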
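Compounds were tested in concentration-response format on HT-1080-NT cells for 48 hours at 37 degrees C. Cell viability came from CellTiter-Glo luminescence; curves were classified by r2, response magnitude and activity.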
TDP1 cell noCPT = qHTS for Inhibitors of human tyrosyl-DNA phosphodiesterase 1 (TDP1): qHTS in cells in absence of CPT; Potency, µM (top dose mostly 46.2 µM), hits mostly inhibitors; AID 686978, 2013; 420,000 compounds, 15% hits; DT40 Tdp1-/- hTDP1 cells, no CPT, ATP luminescence, 48 h; further: nearly all actives have a fitted effect of over 55% in size
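Seeded 400 DT40-hTDP1 cells/well (vehicle DMSO, no 20 nM CPT); pinned compounds; ≥48 hr at 37 °C; CellTiter-Glo luminescence as viability measure.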
Each line names hits and unclear results; the compound was inactive in the other large screens. Unless noted, the call rests on the fitted dose curve; in most records, active means well fitted curve in the direction sought with a large enough effect; inconclusive means small, poorly fitted or top-dose-only effect, or another doubt; inactive means no such curve, though single readings can be large; an effect the other way counts as inactive or inconclusive.

CC(C)NC(=S)NN=C1CCC(c2ccccc2)CC1 (configuration not stated)	DT40 TDP1 CPT inconclusive, TDP1 cell noCPT 16µM
Oc1ccc(-c2cn3ccccc3n2)cc1	TDP1 cell noCPT inconclusive
COc1cccc(NS(=O)(=O)c2ccc3c(c2)[C@H]2C=CC[C@H]2[C@@H](c2ccccc2Cl)N3)c1	DT40 TDP1 CPT 8.2µM, TDP1 cell noCPT 4.6µM (no result: HT1080 IDH1KD tx, IL1B secr inh, HT1080-NT tox)
CCCCNC(=O)CN1C(=O)c2cccnc2Sc2ccccc21	TDP1 cell noCPT inconclusive (no result: HT1080 IDH1KD tx, IL1B secr inh, HT1080-NT tox)
CSc1cccc(NC(=O)CNC(=O)c2ccc3c(c2)OCO3)c1	none
O=C(NCCc1ccccc1)c1cc(=O)c2ccccc2o1	TDP1 cell noCPT inconclusive
O=C(CNC(=O)c1ccccc1C(F)(F)F)N/N=C/c1cccs1	none
CN(C)CCC(=O)c1ccc(Cl)cc1	DT40 TDP1 CPT 2.6µM, TDP1 cell noCPT 4.6µM
COc1ccc(/C=N/Nc2snc(SC)c2C#N)cc1OC	DT40 TDP1 CPT 16µM, HT1080 IDH1KD tx inconclusive, TDP1 cell noCPT inconclusive
COc1cccc(NC(=O)CN(C)C(=O)c2ccc3[nH]c4c(c3c2)CC(C)CC4)c1 (configuration not stated)	DT40 TDP1 CPT inconclusive, IL1B secr inh inconclusive, TDP1 cell noCPT inconclusive
O=C(c1ccc2c(c1)OCCO2)C1CCN(C(=O)Nc2ccc(F)cc2)CC1	DT40 TDP1 CPT inconclusive, TDP1 cell noCPT 18µM
CCOC(=O)c1cccc(COC(=O)c2cccc(-c3nnc(-c4ccccc4)o3)c2)c1	DT40 TDP1 CPT 26µM, TDP1 cell noCPT 16µM
Cc1occc1C(=O)N1CCC2(CCCN(Cc3ccc(F)c(F)c3)C2)C1 (configuration not stated)	DT40 TDP1 CPT 15µM, TDP1 cell noCPT 16µM
O=C(NC1CC1)c1ccc2c(c1)C1C3CCC(C3)C1C(c1ccccc1)N2 (configuration not stated)	DT40 TDP1 CPT inconclusive, IL1B secr inh inconclusive, TDP1 cell noCPT 26µM
CCOC(=O)NNc1ccccc1	HT1080 IDH1KD tx 3.7µM, HT1080-NT tox 4.1µM
Cc1ccc(CCNC(=O)c2ccc(CNS(=O)(=O)c3ccccc3)cc2)cc1	DT40 TDP1 CPT 6.5µM, TDP1 cell noCPT 5.8µM (no result: HT1080 IDH1KD tx, IL1B secr inh, HT1080-NT tox)
O=[N+]([O-])c1cccc(-c2c(-c3ccccc3)ncc3ccc(F)cc23)c1	DT40 TDP1 CPT 9.2µM, TDP1 cell noCPT 8.2µM
COc1ccc(/C=C/C(=O)NC2=NCCS2)cc1OC	TDP1 cell noCPT inconclusive
CCCn1c(SCC(=O)NCCCN2CCCC2=O)nc2ccccc2c1=O	none
CC(C)(C)c1nc(NCCN2CCOCC2)c2nnn(Cc3ccccc3Cl)c2n1	DT40 TDP1 CPT 10µM, TDP1 cell noCPT 10µM
CCCCn1c(=N)n(CC(O)COc2cccc(C)c2)c2ccccc21 (configuration not stated)	DT40 TDP1 CPT 12µM, HT1080 IDH1KD tx inconclusive, IL1B secr inh -94, HT1080-NT tox inconclusive, TDP1 cell noCPT 13µM
O=C(CSC1=NCCN1)Nc1cccc(C(F)(F)F)c1	DT40 TDP1 CPT 21µM, HT1080 IDH1KD tx 26µM, IL1B secr inh -99, TDP1 cell noCPT inconclusive
Cc1ccc(NC(=O)CSc2nnc(Cn3c(=O)sc4ccccc43)n2C)cc1Cl	none
COC(=O)N1CCC2(CCN(Cc3cc(C(F)(F)F)cc(C(F)(F)F)c3)CC2)CC1	DT40 TDP1 CPT inconclusive, TDP1 cell noCPT 15µM (no result: HT1080 IDH1KD tx, IL1B secr inh, HT1080-NT tox)
COc1cc(S(=O)(=O)N(C)C2CCCCC2)c(C)cc1C	none
Cc1oc(-c2cccc(Cl)c2)nc1CS(=O)(=O)CC(=O)NCCN1CCCC1	none
COc1ccccc1N1CCN(c2nc3ccc(C)cc3n3nnnc23)CC1	none (no result: HT1080 IDH1KD tx, IL1B secr inh, HT1080-NT tox)
COc1ccc(-c2nc(C#N)c(N3CCN(C(=O)c4ccco4)CC3)o2)cc1OC	DT40 TDP1 CPT inconclusive, TDP1 cell noCPT inconclusive
CCc1ccc(C(N)=S)cc1	DT40 TDP1 CPT inconclusive, TDP1 cell noCPT inconclusive
C=CCNc1nc(C(F)(F)F)nc2c1nnn2Cc1ccccc1Cl	DT40 TDP1 CPT inconclusive, TDP1 cell noCPT inconclusive
COc1ccc(OC)c2c1sc(=NC(=O)C1COc3ccccc3O1)n2C (configuration not stated)	DT40 TDP1 CPT inconclusive, HT1080-NT tox inconclusive, TDP1 cell noCPT inconclusive
CN(Cc1cnc2nc(N)nc(N)c2n1)c1ccc(C(=O)NC(CCC(=O)O)C(=O)O)c2ccccc12 (configuration not stated)	DT40 TDP1 CPT 0.092µM, HT1080 IDH1KD tx 0.0058µM, HT1080-NT tox inconclusive, TDP1 cell noCPT 0.0517µM
COc1ccc(N2CCN(C(=O)Cc3csc(NC(=O)Nc4ccccc4OC)n3)CC2)cc1	DT40 TDP1 CPT 16µM, TDP1 cell noCPT 16µM
Cc1ccc(C(=O)N/C(=C\c2ccccc2)C(=O)NCc2cccnc2)cc1	DT40 TDP1 CPT inconclusive, TDP1 cell noCPT inconclusive
COc1ccc(S(=O)(=O)Nc2ccc3c(c2)n(C)c(=O)n3C)cc1OC	IL1B secr inh inconclusive, TDP1 cell noCPT inconclusive
Cc1c(Cc2ccccc2)c(=O)oc2c(CN(C)C)c(O)c(Cl)cc12	DT40 TDP1 CPT inconclusive, TDP1 cell noCPT 16µM
Cc1oc2c(c1C(=O)Nc1cccc3ccccc13)CCCC2	DT40 TDP1 CPT 10µM, TDP1 cell noCPT 13µM
O=C(CCC(=O)Nc1ccccc1Cl)NNC(=O)c1ccccc1[N+](=O)[O-]	none
Cc1nccn1CCC(=O)NC1CCCc2c1cnn2-c1ccc(C(C)(C)C)cc1 (configuration not stated)	IL1B secr inh inconclusive, HT1080-NT tox inconclusive, TDP1 cell noCPT inconclusive
COC(=O)C1(Cc2cc(-c3ccc(OC)cc3OC)no2)CCN(C(=O)OC(C)(C)C)CC1	DT40 TDP1 CPT inconclusive, TDP1 cell noCPT 21µM
COc1cccc(/C=N/NC(=O)c2cc3c(OC)ccc(OC)c3[nH]2)c1O	DT40 TDP1 CPT 6.5µM, HT1080 IDH1KD tx 26µM, HT1080-NT tox inconclusive, TDP1 cell noCPT 4.1µM
CNC[C@@H]1OCc2ccccc2-c2ccccc2C(=O)N([C@@H](C)CO)C[C@@H]1C	none
CCOC(=O)c1c(NC(=O)C(C)Sc2cn(C)c3ccccc23)sc2c1CCC2 (configuration not stated)	DT40 TDP1 CPT inconclusive, TDP1 cell noCPT inconclusive
O=C1C=C(Nc2ccccc2)c2ccccc2C1=O	DT40 TDP1 CPT 7.31µM, HT1080 IDH1KD tx 5.17µM, HT1080-NT tox inconclusive, TDP1 cell noCPT 4.61µM
C=CCN1C=C2C(=O)C(C)(OC(=O)c3ccc(OC)cc3)C(=O)C(c3ccco3)=C2C=C1CCCC (configuration not stated)	DT40 TDP1 CPT 13µM
COc1ccc(-c2cc3ccc(OC(C)C(=O)O)cc3oc2=O)cc1 (configuration not stated)	none
COCCNC(=O)c1ccccc1NC(=O)CCSc1ccccc1	none
O=C(NCCc1nnc2ccc(NCC3CCCO3)nn12)c1ccccc1 (configuration not stated)	none
COc1ccc(N2CCN(CCNC(=O)Nc3ccc([N+](=O)[O-])cc3OC)CC2)cc1	DT40 TDP1 CPT 29µM, TDP1 cell noCPT 23µM
Cc1cccn2c(=O)c3cc(C(=O)NC4CCCCC4C)n(C)c3nc12 (configuration not stated)	TDP1 cell noCPT inconclusive
